Here are results for 54 compounds from article PMC4336329 (PLoS ONE, 2015).

Molecules are shown by their SMILES. The campaign covered roughly 310,000 compounds. About 14,000 (4.5%) showed an effect of 50% or more. Effects have a minus sign here. What follows is part of a selection rich in strong results, with near analogues and random picks from the rest. *1 amine or outer side, *2 acyl side, *3 side chain or, on linkers, in order; H or OH if unused. Where a SMILES comes first, the peptide text is derived from it. Bridges are numbered along the chain shown (N, C = ends). [ ]: non-standard residue; d: D form. ξ: configuration not given here. hSer(Ph(2-I,4-NO2,6-CO)) = O=C([C@H](CCOc1c(I)cc([N+](=O)[O-])cc1C(=O)[*:3])N[*:1])[*:2]; ξD = NC(CC(=O)O)C(=O)O
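Further: peak tail current of the secondary pulse compared with the same well before compound.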

The target in this test is human ether-à-go-go-related gene (hERG) potassium channel (human, UniProt Q12809). Put plainly: primary screen, population patch clamp on CHO cells stably expressing hERG; higher = less effect of the substance.
human ether-à-go-go-related gene (hERG) potassium channel, sequence (Q12809 whole entry, looked up): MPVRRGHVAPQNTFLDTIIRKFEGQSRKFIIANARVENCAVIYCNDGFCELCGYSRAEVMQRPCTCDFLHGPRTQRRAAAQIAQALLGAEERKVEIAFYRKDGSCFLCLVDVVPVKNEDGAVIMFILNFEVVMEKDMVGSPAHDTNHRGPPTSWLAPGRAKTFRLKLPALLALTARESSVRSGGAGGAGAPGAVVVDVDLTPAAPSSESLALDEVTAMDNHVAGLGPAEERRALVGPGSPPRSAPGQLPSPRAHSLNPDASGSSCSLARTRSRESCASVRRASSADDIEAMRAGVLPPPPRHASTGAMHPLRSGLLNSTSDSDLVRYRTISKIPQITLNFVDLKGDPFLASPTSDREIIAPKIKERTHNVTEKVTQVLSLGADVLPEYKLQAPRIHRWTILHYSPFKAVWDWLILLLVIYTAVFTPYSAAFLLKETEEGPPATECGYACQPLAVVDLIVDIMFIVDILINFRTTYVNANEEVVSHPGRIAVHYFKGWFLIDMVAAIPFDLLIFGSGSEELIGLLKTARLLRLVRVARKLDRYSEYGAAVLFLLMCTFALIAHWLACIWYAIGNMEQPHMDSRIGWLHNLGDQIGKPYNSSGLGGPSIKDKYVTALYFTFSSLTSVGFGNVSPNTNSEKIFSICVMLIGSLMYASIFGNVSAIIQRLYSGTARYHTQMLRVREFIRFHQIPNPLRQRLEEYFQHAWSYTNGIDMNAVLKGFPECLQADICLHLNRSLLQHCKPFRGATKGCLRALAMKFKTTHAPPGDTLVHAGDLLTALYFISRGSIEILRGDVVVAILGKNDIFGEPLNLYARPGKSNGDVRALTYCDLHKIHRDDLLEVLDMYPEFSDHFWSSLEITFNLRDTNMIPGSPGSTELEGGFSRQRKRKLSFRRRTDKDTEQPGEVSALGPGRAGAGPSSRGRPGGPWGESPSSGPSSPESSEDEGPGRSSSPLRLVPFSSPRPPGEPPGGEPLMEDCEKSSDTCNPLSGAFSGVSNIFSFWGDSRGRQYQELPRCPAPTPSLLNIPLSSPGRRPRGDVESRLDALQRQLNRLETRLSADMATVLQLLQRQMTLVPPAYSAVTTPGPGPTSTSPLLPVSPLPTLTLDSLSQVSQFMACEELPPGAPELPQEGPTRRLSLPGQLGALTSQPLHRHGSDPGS
Turning to `N#CC(C(=O)OC1CCCCC1)c1nc2ccccc2nc1N1CCOCC1` (stereo not drawn), the “hERG current change (%, negative = inhibition) at 10uM” value was -36.8%. Consider `NC(=O)C(CC(=O)O)NC(=O)[C@@H]1CCOc2c(I)cc([N+](=O)[O-])cc2C(=O)N[C@@H](CCC(=O)O)C(=O)N[C@@H](CO)C(=O)N1` (stereo partly drawn) (ES[hSer(Ph(2-I,4-NO2,6-CO))][ξD]-NH2; lactam N-3), for which the “hERG current change (%, negative = inhibition) at 10uM” value is listed as -5.73%. Turning to `COC(=O)CN1C(=O)Nc2ccc(Br)cc2C1c1ccccc1` (stereo not drawn), the “hERG current change (%, negative = inhibition) at 10uM” value is -14.6%. Take `CC(C)C[C@H](NC(=O)c1nc[nH]c1C(=O)NC1CCN(C(=O)OC(C)(C)C)CC1)C(=O)OC(C)(C)C`: the “hERG current change (%, negative = inhibition) at 10uM” value amounted to -10.8%. The result for `Nn1c(COc2ccccc2)nnc1SCc1cc(=O)[nH]c2ccccc12` reads -14.3%; that for `COc1ccc(S(=O)(=O)N(CC(=O)NCc2ccccn2)c2ccc(Cl)cc2)cc1`, 13.3%; that for `CCOC(=O)c1c(CSc2cccs2)n(C)c2cc(Br)c(O)c(CN(C)C)c12.Cl`, -68.3%. The result for `CC(C)(C)n1nnnc1CN(Cc1cccnc1)Cc1ccccc1Cl` reads -33%; that for `COCC(=O)NC1CC(C)(C)Cc2c1cnn2-c1ccc(F)cc1` (stereo not drawn), -64.9%; that for `Cc1ccc(NC(=S)N(CCCN2CCN(C)CC2)Cc2cccs2)cc1C`, -57%. As for `O=C(Nc1ccccc1Cl)N1CCN(c2ccc3nnc(-c4ccccc4)n3n2)CC1`, the figure is -73.5%; as for `Cc1sc2ncnc(NCC3CCCO3)c2c1C.Cl` (stereo not drawn), -1.4%.

Regarding `Cc1ccc(N(CC(=O)NCCSCc2ccco2)S(=O)(=O)c2ccc(C)cc2)cc1`, the “hERG current change (%, negative = inhibition) at 10uM” value was -69.7%. For `Cc1nn(CC(N)=O)c(=O)c2ccccc12`, the “hERG current change (%, negative = inhibition) at 10uM” value amounted to 10.6%.

Take `COc1cccc(CN2CCCC(C(=O)N3CCCCC3)C2)c1.O=C(O)C(=O)O` (stereo not drawn): the “hERG current change (%, negative = inhibition) at 10uM” value was 5.13%. For `COC(=O)c1cn(C)c2ccc(S(=O)(=O)N3CC(C)CC(C)C3)cc2c1=O` (stereo not drawn), the “hERG current change (%, negative = inhibition) at 10uM” value is -5.76%.

For the compound `O=[N+]([O-])c1cc(S(=O)(=O)NCCc2ccccn2)ccc1Cl`, the “hERG current change (%, negative = inhibition) at 10uM” value is -21.8%. The result for `CCC12CN(C(=O)c3ccc(C)cc3)CC(CC)(CN(C(=O)c3ccc(C)cc3)C1)C2=O` reads -33.3%; that for `NC(=O)c1oc2ccccc2c1NC(=O)c1ccc(F)cc1`, 10.9%. The result for `O=C(c1ccc(COc2ccccc2Cl)o1)N1CCN(c2ccccc2)CC1` reads -24.1%; that for `CC(=O)c1ccc(-c2ccc(/C=C(/Sc3n[nH]c(C)n3)C(=O)O)o2)cc1`, -42.7%; that for `CCN1CC(CN(C)Cc2nc(-c3ccc(C(F)(F)F)cc3)no2)CC1=O` (stereo not drawn), -28.9%.

On to `COc1ccc(S(=O)(=O)N2CCCCC2)cc1NC(=O)CCCOc1ccccc1`, for which the “hERG current change (%, negative = inhibition) at 10uM” value is reported as -9.13%. As for `Cc1ccc(Cn2cc(C(=O)NN)c(=O)c3ccc(F)cc32)cc1`, the figure is -51.6%. `COc1ccc(C(=O)C2CCN(CC(=O)Nc3cc(C)cc(C)c3)CC2)cc1`: the “hERG current change (%, negative = inhibition) at 10uM” value is reported as -65.2%. As for `O=C(CN1CCN(S(=O)(=O)c2ccc(F)c(F)c2)CC1)Nc1ccccc1C(=O)NC1CC1`, the figure is -72.3%; as for `O=C(NCc1nc2ccccc2[nH]1)c1ccc([N+](=O)[O-])cc1`, -38.5%; as for `CCn1ccnc1CNCc1ccc(OCC(O)CN(C)Cc2ccccc2)cc1` (stereo not drawn), -11.7%.

As to `COc1cc(Cl)c(C)cc1NC(C)C(=O)Nc1cc(C(F)(F)F)ccc1N1CCOCC1` (stereo not drawn), the “hERG current change (%, negative = inhibition) at 10uM” value is on record as -2.59%. As for `Cc1ccccc1-n1c(-c2ccco2)nc2ccccc2c1=O`, the figure is 1.78%; as for `O=C(CCCn1c(=O)c2cccn2c2cccnc21)NCc1cccc(Br)c1`, -13.8%. As for `COc1ccc(C)cc1NCc1cccc(OC)c1OC`, the “hERG current change (%, negative = inhibition) at 10uM” value is 1.13%. As for `COC(=O)C1=C(C(=O)OC)SC2(S1)C(C(=O)OC)=C(C(=O)OC)SC1=C2c2cc(C)cc(C)c2NC1(C)C`, the figure is 26.1%.

On to `COc1ccc(CN2CCN(C(=O)Cn3nc(C(=O)O)c4ccccc4c3=O)CC2)cc1F`, for which the “hERG current change (%, negative = inhibition) at 10uM” value was -37.4%. The result for `Cc1ccc2c(C)nc(Nc3ncc4c(n3)CCCC4=O)nc2c1` reads -12.4%. The result for `COCCCNC(=O)CCc1nc(-c2ccccc2)no1` reads 9.36%. The result for `Cc1ccc(NC(=O)c2cccc(S(=O)(=O)N3CCN(c4ccccc4)CC3)c2)nc1` reads -1.19%; that for `COc1ccccc1N1CCN(C(c2ccc(C)cc2)c2nnnn2C(C)C)CC1` (stereo not drawn), -5.61%; that for `Cn1cnnc1SCC(=O)Nc1nc(-c2ccccc2)cs1`, -4.33%. Regarding `COC(=O)c1ccc(C(=O)OC)c(NC(=S)N2CCN(C)CC2)c1`, the “hERG current change (%, negative = inhibition) at 10uM” value is listed as 20.4%. As for `Cc1cccn2c(=O)c3cc(C(=O)NC4CCCC4)c(=N)n(CCc4ccccc4)c3nc12`, the figure is -74.5%; as for `COc1ccc(NC(=O)CSc2nc3ccccc3c(=O)n2CCCN2CCCCC2)c(OC)c1`, -65.7%; as for `COc1ccc(C2SCC(=O)N2C)cc1` (stereo not drawn), 1.55%. As for `O=C(Cn1c(=S)[nH]c2ccccc2c1=O)NCCc1ccccc1`, the figure is 16%; as for `CCOC(=O)c1c(NC(=O)CCCN2CCOCC2)sc2c1CC(C)(C)OC2`, -9.14%. The result for `CC(=O)Nc1ccc(NC(=O)CSc2ccc(-c3cccnc3)nn2)cc1` reads 24.7%.

In the case of `O=C(COc1cc(F)ccc1[N+](=O)[O-])Nc1ccc(N2CCOCC2)cc1`, the “hERG current change (%, negative = inhibition) at 10uM” value is 7.65%. As for `CN1CCN(C(=O)Nc2ccc([N+](=O)[O-])cc2)CC1`, the “hERG current change (%, negative = inhibition) at 10uM” value was -23.8%. Consider `CCN(Cc1ccncc1)C(=O)c1ccc(C)o1`, for which the “hERG current change (%, negative = inhibition) at 10uM” value is -0.494%. `CCc1ccccc1NC(=O)CCCN1C(=O)C2CC=CCC2C1=O` (stereo not drawn): the “hERG current change (%, negative = inhibition) at 10uM” value came out at 12%. In the case of `Cc1ccccc1/C=C1\Sc2ccc(C(=O)N3CCN(c4ccccn4)CC3)cc2N(C)C1=O`, the “hERG current change (%, negative = inhibition) at 10uM” value is on record as -26.1%. The result for `O=C(CN(C(=O)C1CSC(=O)C1)c1cccc(F)c1)NCc1ccc2c(c1)OCO2` (stereo not drawn) reads -14.7%; that for `CC(=O)N1CCN(CC(=O)Nc2c(Cl)cc(Cl)cc2Cl)CC1`, -54.2%; that for `Cc1cc(N2CCOCC2)nc2ccc(NC(=O)CCC(=O)N3CCN(c4ccc(F)cc4)CC3)cc12`, 21%.
